Inconclusive results are not listed. Activity calls are given as the source filed them. Calls follow the shape of the full dose curve.

Chain of Tyrosine-protein kinase ABL1 (Homo sapiens) (P00519 whole entry, looked up): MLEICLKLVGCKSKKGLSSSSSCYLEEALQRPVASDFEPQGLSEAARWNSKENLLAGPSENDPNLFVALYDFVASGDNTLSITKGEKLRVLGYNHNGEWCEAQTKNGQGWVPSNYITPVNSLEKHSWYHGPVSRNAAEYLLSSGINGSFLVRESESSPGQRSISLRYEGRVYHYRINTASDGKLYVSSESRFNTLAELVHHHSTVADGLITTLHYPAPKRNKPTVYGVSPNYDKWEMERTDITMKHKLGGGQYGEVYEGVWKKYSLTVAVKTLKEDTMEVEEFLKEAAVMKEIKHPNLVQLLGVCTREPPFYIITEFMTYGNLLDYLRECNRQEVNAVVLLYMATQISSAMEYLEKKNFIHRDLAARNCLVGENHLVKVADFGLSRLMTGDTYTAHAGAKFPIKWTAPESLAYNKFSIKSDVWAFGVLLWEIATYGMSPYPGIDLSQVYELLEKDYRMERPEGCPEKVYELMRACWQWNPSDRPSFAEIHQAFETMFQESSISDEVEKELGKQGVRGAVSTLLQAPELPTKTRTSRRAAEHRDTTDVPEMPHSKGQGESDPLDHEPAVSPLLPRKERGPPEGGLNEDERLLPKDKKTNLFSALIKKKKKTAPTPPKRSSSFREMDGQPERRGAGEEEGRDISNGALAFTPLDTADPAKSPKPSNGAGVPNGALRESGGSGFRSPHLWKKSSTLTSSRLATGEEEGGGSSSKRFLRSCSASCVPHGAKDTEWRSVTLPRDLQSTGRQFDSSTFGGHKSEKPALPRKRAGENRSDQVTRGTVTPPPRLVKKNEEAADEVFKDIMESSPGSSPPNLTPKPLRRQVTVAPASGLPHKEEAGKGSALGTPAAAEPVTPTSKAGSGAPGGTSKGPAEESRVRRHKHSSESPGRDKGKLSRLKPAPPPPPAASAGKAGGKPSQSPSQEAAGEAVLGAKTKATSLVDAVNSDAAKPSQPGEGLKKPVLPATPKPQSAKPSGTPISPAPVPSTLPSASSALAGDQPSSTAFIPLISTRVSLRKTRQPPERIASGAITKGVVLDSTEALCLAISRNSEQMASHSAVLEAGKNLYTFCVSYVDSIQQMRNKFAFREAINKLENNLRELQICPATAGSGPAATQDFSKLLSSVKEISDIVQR

The assay concerns the target Tyrosine-protein kinase ABL1 (Homo sapiens) (UniProt P00519). In words: ABL1 kinase (ABL1-N-HiBiT) SDR gain of signal screen. As to conditions: Purified ABL1-N-HiBiT enzyme, Nano-Glo HiBiT luminescence, 30 min compound incubation; series mostly up to 32.9 µM; activity change, gain of signal: at the top concentration. The text has this:
National Center for Advancing Translational Sciences (NCATS),
National Institute of Health (NIH), Maryland
Discovery and optimization of novel protein-binding ligands underlies many of the methods and applications of biology, drug discovery, clinical diagnostics, and environmental toxicology. Assays for detecting the interaction of, for example, a molecule with a macromolecular target also referred to here as the target of interest (TOI) is dependent on a compatible output technology. Depending on the nature and knowledge surrounding the TOI, whether a receptor, enzyme, regulatory subunit or scaffold, or a sequence-defined nucleic acid folded into a complex tertiary structure, assay strategies can vary widely.
Here we exploit ligand-biased changes in the structural dynamics of the target protein to control reporter alpha complementation allowing a non-competitive, non-functional, non-separation measure of ligand-target interaction.
Secondly, we show the specificity and sensitivity of the SDR for the Abelson tyrosine kinase (ABL1) compared to the serine/threonine protein kinase A, using an enriched chemical library of 128 compounds selected, in part, for activity annotated with ABL1 kinase activity using the Pharos database (3).
(1) A. S. Dixon et al., NanoLuc Complementation Reporter Optimized for Accurate Measurement of Protein Interactions in Cells. ACS Chem Biol 11, 400-408 (2016).
Chemistry & Biology, 19, 1060 - 1072 (2012).
(3) K. J. Kelleher et al., Pharos 2023: an integrated resource for the understudied human proteome. Nucleic Acids Res 51, D1405-D1416 (2023).
PROTOCOL TABLE (as described by Inglese J, Shamu CE and Guy RK. 2007)
SEQUENCE No. (e.g., 1, 2, 3, etc.); […] (e.g., C. elegans, Compounds, Incubation, Read, etc.); VALUE and DESCRIPTION.
1. Reagent. Dispense 4 uL ABL1-N-HiBiT enzyme per well at a final enzyme concentration of 10 nM in buffer without ATP (SDR assay) into columns 2-48 of four replicate Greiner 1536-well white, solid bottom high base, medium plates per assay. Dispense respective buffer without enzyme at 4 uL/well in column 1 of assay plates using BioRaptr 2.
2. Compounds. Library compounds added at 23 nL/well by pin transfer. DMSO neutral control and imatinib positive control added at 25 nL/well, transfer by Mosquito dispenser.
3. Incubation. Incubate enzyme and compounds at room temperature for 30 min, protected from light.
4. Reagent. (SDR assay) Add 3 uL/well of Nano-Glo HiBiT reagent (Promega) to assay plates with or without ATP.
5. Incubation. (SDR assay) Incubate enzyme solution and HiBiT reagent at room temperature for 10 min, protect from light.
6. Detector. (SDR assay) Luminescence measured using CCD-based camera (ViewLux) with settings as follows: Exposure, 1 sec; Gain, High; Speed, Slow; Binning, 2X.
Inglese J, Shamu CE and Guy RK, Reporting data from high throughput screening of small molecule libraries, Nature Chemical Biology, 2007, 3(8): 438-441. doi.org/10.1038/nchembio0807-438.
Regarding `COc1cc(N2CCC(N3CCN(C)CC3)CC2)ccc1Nc1ncc(Cl)c(Nc2ccccc2P(C)(C)=O)n1`, the Potency is 605 nM (active).

Regarding `Cc1sc2c(c1C)C(c1ccc(Cl)cc1)=N[C@@H](CC(=O)Nc1ccc(OCCOCCOCCOCCNc3cccc4c3C(=O)N(C3CCC(=O)NC3=O)C4=O)cc1)c1nnc(C)n1-2` (stereo not given in full), the “activity change, gain of signal” value was 4.83% (inactive).

Take `CN1CCN(Cc2ccc(-c3cnc4[nH]cc(-c5ccc6[nH]ccc6c5)c4c3)cc2)CC1`: the Potency is 331 nM (active).

In the case of `C=CC(=O)N1CCC(Oc2cc3c(Nc4ccc(Cl)c(Cl)c4F)ncnc3cc2OC)CC1`, the Potency is 10800 nM (active).

Take `S=C(NCc1ccc2c(c1)OCO2)N1CCN(c2ncnc3c2oc2ccccc23)CC1`: the “activity change, gain of signal” value was 10.6% (inactive).

Consider `COc1cc(NC(=O)c2cccc(-n3cc(NC(=O)Nc4cccc(C)c4)cn3)c2)cc(OC)c1OC`, for which the “activity change, gain of signal” value is 9.84% (inactive).

On to `COc1cc(N2CCN(C)CC2)ccc1Nc1nc(N)c(C(=O)c2c(Cl)cccc2Cl)s1`, for which the “activity change, gain of signal” value is 1.1% (inactive).

As for `NC1CCC(Nc2nc(Nc3ccc(C(=O)N4CCCCC4)cc3)c3ncn(-c4cccc(F)c4)c3n2)CC1` (stereo not given), the Potency is 255 nM (active).

For the molecule `COc1ccc(S(=O)(=O)N(C(C)=O)c2ccccc2/C=C/c2cc[n+]([O-])cc2)cc1`, the “activity change, gain of signal” value was 7.6% (inactive).

Turning to `Cc1[nH]c2ccccc2c1C1=C(NCCc2ccc(F)cc2)C(=O)N(C)C1=O`, the “activity change, gain of signal” value was -9.98% (inactive).

With `Cc1cc(O)c2c(c1)C(=O)c1cc(O)cc(O)c1C2=O`, the “activity change, gain of signal” value was 2.25% (inactive).

For the molecule `CCCCNc1ncc2c(-c3ccc(S(=O)(=O)N4CCOCC4)cc3)nn(C3CCC(O)CC3)c2n1` (stereo not given), the Potency was 1520 nM (active).

On to `O=C(NOCC(O)CO)c1cc(Br)c(F)c(F)c1Nc1ccc(I)cc1F` (stereo not given), for which the “activity change, gain of signal” value is -2.82% (inactive).

In the case of `COc1cc2nccc(Oc3ccc(NC(=O)Nc4ccc(F)cc4F)c(F)c3)c2cc1OC`, the Potency was 641 nM (active).

Take `CCn1c(=O)c(-c2ccc(Cl)cc2Cl)cc2cnc(Nc3ccc(N4CCNCC4)c(F)c3)nc21`: the Potency was 6.77 nM (active).

As for `CN1CCN(CCCNc2ncc(Cl)c(-c3cc4c(C(=O)NC5CC5)cccc4s3)n2)CC1`, the “activity change, gain of signal” value was -13.8% (inactive).

In the case of `Cc1ccc(-n2nc(C(C)(C)C)cc2NC(=O)NCc2cc(F)ccc2Oc2ccc3c(cnn3CCO)c2)cc1`, the Potency was 67.9 nM (active).

For `c1ccc2c(-c3cnn4cc(-c5ccc(N6CCNCC6)cc5)cnc34)ccnc2c1`, the Potency is 148 nM (active).

With `O=S(=O)(/N=C/c1c(O)ccc2ccccc12)c1cccs1`, the “activity change, gain of signal” value is 1.83% (inactive).

Turning to `Cc1ccc(C(=O)Nc2ccc(CN3CCN(C)CC3)c(C(F)(F)F)c2)cc1C#Cc1cnc2[nH]ncc2c1`, the Potency is 4.14 nM (active).

Take `O=c1cc(N2CCOCC2)nc2c3ccccc3ccn12`: the Potency was 8550 nM (active).

`Nc1nc(NCCNc2ncc(-n3ccnc3)c(-c3ccc(Cl)cc3Cl)n2)ccc1[N+](=O)[O-]`: the “activity change, gain of signal” value was -22.7% (inactive).

On to `Cc1cc(F)ccc1-c1nc(NCCN=C(N)NC#N)nc2c1ccc(=O)n2-c1c(F)cccc1F`, for which the “activity change, gain of signal” value was 4.17% (inactive).

Turning to `COC(=O)Nc1ccc(-c2nc(N3CCOCC3)c3cnn(C4CCN(C(=O)OC)CC4)c3n2)cc1`, the “activity change, gain of signal” value is 1.9% (inactive).

Turning to `C[C@@H](NC(=O)c1ncnc(N)c1Cl)c1ncc(C(=O)Nc2cc(C(F)(F)F)c(Cl)cn2)s1`, the Potency is 241 nM (active).

Turning to `COc1ccc(-n2c(C)c([N+](=O)[O-])c3ccc(O)cc32)cc1`, the “activity change, gain of signal” value is 11.4% (inactive).

With `C[C@@H]1CN(CC(=O)Nc2ccc3c(c2)Cc2cccc(-c4cc(=O)cc(N5CCOCC5)o4)c2S3)C[C@H](C)O1`, the “activity change, gain of signal” value was -12.9% (inactive).

With `CC(C)CCN1c2nc(Nc3cc(F)c(O)c(F)c3)ncc2N(C)C(=O)C1C` (stereo not given), the “activity change, gain of signal” value is 15.7% (inactive).

For `Nc1nc(Nc2ccc(S(N)(=O)=O)cc2)n(C(=S)Nc2c(F)cccc2F)n1`, the Potency was 248 nM (active).

In the case of `O=C(Nc1cc(C(F)(F)F)ccc1N1CCCCC1)c1ccncc1`, the “activity change, gain of signal” value is -5.06% (inactive).

Turning to `CCCS(=O)(=O)Nc1ccc(F)c(C(=O)c2c[nH]c3ncc(Cl)cc23)c1F`, the Potency was 9320 nM (active).

On to `Nc1ncccc1-c1nc2ccc(-c3ccccc3)nc2n1-c1ccc(C2(N)CCC2)cc1`, for which the “activity change, gain of signal” value was 1.51% (inactive).

Consider `Cc1nc(NC(=O)N2CCC[C@H]2C(N)=O)sc1-c1ccnc(C(C)(C)C(F)(F)F)c1`, for which the Potency was 2090 nM (active).

On to `CCNC(=O)Nc1ccc(-c2nc3c(c(N4CCOC[C@@H]4C)n2)CCN(c2ncccn2)C3)cc1`, for which the “activity change, gain of signal” value is 11.4% (inactive).

Consider `Oc1ccc(-c2ccc(-c3cc(Nc4cccc(CNC5CC5)c4)n[nH]3)cc2)c(O)c1`, for which the Potency was 9600 nM (active).

As to `C=CC(=O)N1CCC[C@@H](n2nc(-c3cccc(C(=O)Nc4ccc(C(C)C)c(C)c4)c3)c3c(N)ncnc32)C1`, the Potency is 4410 nM (active).

Take `O=C(NC1CCNCC1)c1[nH]ncc1NC(=O)c1c(Cl)cccc1Cl`: the “activity change, gain of signal” value was 11.1% (inactive).

Regarding `CCn1nc(C2CCN(C(=O)CCO)CC2)nc1-c1cnc(N)c(-c2nnc(C(C)(C)C)o2)n1`, the Potency is 6230 nM (active).

Regarding `COc1cc(N2CCC(O)CC2)ccc1Nc1nc(Nc2ccccc2S(=O)(=O)C(C)C)c2[nH]cnc2n1`, the Potency is 10800 nM (active).

In the case of `COc1cc2ncnc(Oc3cccc(NC(=O)Nc4cc(C(C)(C)C(F)(F)F)on4)c3)c2cc1OC`, the Potency is 234 nM (active).
